Nine compounds from PubChem BioAssay (NCATS) can be followed below.

Each structure is given as a SMILES string. Results filed as inconclusive are left out. Active and inactive are the calls of the source. Unless noted, calls follow the shape of the dose curve; as a rule, active = well fitted curve in the direction sought with a large enough effect; inconclusive = small, poorly fitted or top-dose-only effect, or another doubt; inactive = no such curve, though single readings can be large; an effect the other way counts as inactive or inconclusive.

The target in one assay is Furin (Homo sapiens) (UniProt P09958). Nature of the assay: Furin counterscreen qHTS for Zika virus inhibitors (AID 1347149).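 Also: purified recombinant full-length human furin enzyme at 5 nM; fluorescence gain from furin cutting a BOC-RVRR-AMC peptide substrate over 15 min; top concentration of the series differs between compounds; plate controls were no-inhibitor control for no effect and no-enzyme control for full effect; nearly all actives have a fitted effect of over 70% in size.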 The procedure, abridged: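 Fluorogenic cleavage of BOC-RVRR-AMC (2 microM final, Km ~15 µM) was monitored (ex 340, em 450 nm) at 37C after 15 min RT preincubation of 5 nM furin with compounds in HEPES pH 7.0 buffer with CaCl2 and Triton X-100. Percent inhibition was fitted to a 4-parameter Hill curve.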
For orientation: A counterscreen serves to expose hits that act by an unwanted route or on another target.

The test system of assay [1] is Zika virus NS2B-NS3 protease (unlinked). Put plainly: Optimization of GU AMC qHTS for Zika virus inhibitors: Unlinked NS2B-NS3 protease assay (AID 1347151).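 Also: 0% = no-inhibitor control and -100% = no-enzyme control; nearly all actives have a fitted effect of over 80% in size.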 The procedure, abridged: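 In this qHTS, compounds acted on 25 nM unlinked Zika NS2B–NS3 in pH 8.0 Tris/Tween buffer. Cleavage of an AMC peptide ran 15 min at room temperature, to about 20% conversion.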
Assay [2] is described as follows: Vero cells viability qHTS for Zika virus inhibitors (AID 1347167). Also: % is scaled to controls: 0 for no effect and ±100 for the full control effect. The procedure, abridged:
(§1)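 Cells seeded at 2.5 x 10^5 cells/mL in DMEM with 4% FBS and attached overnight at 37 degrees C, then exposed to compound for 24 to 48 hours. Viability read as ATP content by CellTiter Glo luminescence.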
(Quantitative high-throughput screening tests each substance at several concentrations.)

The nature of assay [3]: Tertiary RLuc qRT-PCR qHTS assay for Zika virus inhibitors (AID 1347169). Also: nearly all actives have a fitted effect of over 55% in size. Also: potency is read from the fitted curve at half-maximal effect. An outline of the steps:
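Inhibition of ZIKV-RLuc replication in Vero cells, read as Renilla luminescence 1-1.5 hrs after live-cell substrate addition, following 48-72 hrs infection at MOI 1-2 in presence of compound.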
On the technique in general: Quantitative PCR measures a nucleic acid by following its amplification.

Assay [4] in a line: Primary qHTS for small molecule stabilizers of the endoplasmic reticulum resident proteome: Secreted ER Calcium Modulated Protein (SERCaMP) assay (AID 1508630). Also: potency is read from the fitted curve at half-maximal effect. As to activity change, negative = inhibition: % is scaled to controls: 0 for no effect and ±100 for the full control effect. The procedure, abridged: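 GLuc-SERCaMP-expressing SH-SY5Y cells, pretreated 16 h with compound, are challenged with thapsigargin to empty ER calcium stores; after 4 h, coelenterazine is added directly to the medium and luminescence is imaged.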

The nature of assay [5]: qHTS Assay for Lipid Storage Modulators (AID 1519; calls by dose curve; as to activity change, negative = inhibition: % is scaled to controls: 0 for no effect and ±100 for the full control effect). The note with it: Drosophila S3 cells, BODIPY lipid droplet/cell ratio, laser cytometry, cells loaded with oleic acid. An outline of the steps:
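Cells seeded at 5,000 per well were treated with compounds over a concentration series and loaded with oleic acid (400 uM, as added). Lipid droplet fluorescence (488 nm excitation, 500-530 nm channel) was read by laser-scanning cytometry and normalized to 20 uM Triacsin C.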

Assay [6] concerns Zika virus NS2B-NS3 protease. Nature of the assay: Primary screen GU AMC qHTS for Zika virus inhibitors (AID 1347154).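 Also: 0% = no-inhibitor control and -100% = no-enzyme control; nearly all actives have a fitted effect of over 70% in size.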 An outline of the steps:
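Unlinked Zika NS2B hydrophilic domain–NS3 protease complex at 25 nM in 10 mM Tris-HCl pH 8.0, 0.01% Tween 20, with an AMC peptide substrate. Fluorescence change (340/450 nm) over 15 min at room temperature, normalized to controls, fitted to 4-parameter Hill.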

Assay [7] in a line: HepG2 cells viability qHTS for Zika virus inhibitors (AID 1347168). Also: potency is read from the fitted curve at half-maximal effect. The procedure, abridged: as §1
The nature of assay [8]: Counterscreen qHTS for small molecule stabilizers of the endoplasmic reticulum resident proteome: GLuc-NoTag assay (AID 1508627).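 Also: 0% = thapsigargin alone and -100% = DMSO vehicle control.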 An outline of the steps:
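SH-SY5Y cells stably expressing constitutively secreted GLuc without SERCaMP tag, exposed to compound for 19 hr, then to 100 nM thapsigargin for 4 hr at 37C. Medium luciferase was read by coelenterazine luminescence without lysis.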

Assay [9] is described as follows: Confirmatory qHTS for small molecule stabilizers of the endoplasmic reticulum resident proteome: Secreted ER Calcium Modulated Protein (SERCaMP) assay (AID 1508628). Also: potency is read from the fitted curve at half-maximal effect; nearly all actives have a fitted effect of over 40% in size. The procedure, abridged: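 SH-SY5Y cells stably expressing GLuc-SERCaMP, treated 16 h with compound (primary 1.53, 7.67, 38.3 uM; confirmation 11 concentrations, up to 76.6 uM), then 100 nM thapsigargin for 4 h. Secreted Gaussia luciferase in medium read by coelenterazine luminescence.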

The nature of assay [10]: Cell Viability qHTS for small molecule stabilizers of the endoplasmic reticulum resident proteome (AID 1508629).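 Also: human SH-SY5Y neuroblastoma cells carrying the GLuc-SERCaMP reporter; compound exposure about 46 h in total before the viability read; % is scaled to controls: 0 for no effect and ±100 for the full control effect.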 Particulars: cell viability counter-screen, 100 nM thapsigargin for final 4 h.
In assay [11] the target is Cytochrome P450 3A4 (Homo sapiens) (UniProt P08684). Nature of the assay: qHTS Assay for Inhibitors and Substrates of Cytochrome P450 3A4 (AID 884). Also: potency is read from the fitted curve at half-maximal effect; nearly all actives have a fitted effect of over 50% in size. An outline of the steps: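 20 nM human CYP3A4 with 25 uM Luciferin-PPXE (at KM) in 200 mM KPO4, preincubated 10 min with compound; NADPH regeneration started a 60 min RT reaction. Luciferin detected by luminescence, normalized to 57 uM ketoconazole as full inhibition.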

Assay [12] has the same target. Nature of the assay: qHTS Assay for Activators of Cytochrome P450 3A4 (AID 885). Also: nearly all actives have a fitted effect of over 65% in size. An outline of the steps:
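Human CYP3A4 (20 nM) with Luciferin-PPXE at 25 uM (its KM) in 200 mM KPO4; 10 min compound preincubation, then NADPH regeneration and 60 min reaction at RT. Luciferin read by luminescence; normalized to 57 uM ketoconazole full inhibition.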

A short description of assay [13]: Confirmation and Secondary Assay for Modulators of Hemoglobin Beta Chain Splicing at IVS2 705 locus (AID 930).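 Also: HeLa cells stably expressing the EGFP-705 splicing reporter; GFP fluorescence per well restored by corrected splicing of the IVS2-705 intron in EGFP; % of control where 0% means no effect.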 An outline of the steps:
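First, HeLa EGFP-705 cells are seeded at 500/well in Optimem with 2% FCS and left overnight. Next, compound or DMSO is added for 2 days. Finally wells are laser-scanned and total peak GFP intensity scored.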

The target in assay [14] is Ubiquitin carboxyl-terminal hydrolase 1 (Homo sapiens) (UniProt O94782). Put plainly: Inhibitors of USP1/UAF1: Pilot qHTS (AID 504865). Also: potency is read from the fitted curve at half-maximal effect; nearly all actives have a fitted effect of over 35% in size. The procedure, abridged: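 Enzyme-free wells gave the negative control, while test wells held 1nM USP1/UAF1 preincubated with compound for 15 min at room temperature. Ub-Rho at 150nM final started the reaction, and fluorescence at 480/540 nm was recorded kinetically.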

Assay [15] has as its system Zika virus NS2B-NS3 protease (unlinked complex). Put plainly: Confirmatory screen GU AMC qHTS for Zika virus inhibitors (AID 1347153).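 Also: enzyme at 25 nM with substrate at 10 µM below its Km of 18.3 µM; potency is read from the fitted curve at half-maximal effect; nearly all actives have a fitted effect of over 70% in size.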 An outline of the steps: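 Unlinked NS2B-NS3 complex (25 nM) in 10 mM Tris-HCl pH 8.0, 0.01% Tween 20 preincubated 15 min with compound, then 10 microM Bz-Nle-KRR-AMC (Km 18.3 µM). Fluorescence change over 15 min, normalized, Hill-fitted.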

Assay [16] in a line: Confirmatory screen NINDS Rhodamine qHTS for Zika virus inhibitors (AID 1347161). Also: potency is read from the fitted curve at half-maximal effect; nearly all actives have a fitted effect of over 60% in size. The procedure, abridged:
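Purified NS2B-NS3 protease with the NS2B hydrophilic domain joined by a flexible linker (25 nM) in 10 mM Tris-HCl pH 8.0, 0.01% Tween 20, preincubated 15 min at RT with compound; Rhodamine110 peptide substrate 1.5 µM; fluorescence change over 15 min; 4-parameter Hill fit.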

Assay [17] relates to Zika virus NS2B-NS3 protease (linked). Put plainly: 384 well plate NINDS AMC confirmatory qHTS for Zika virus inhibitors (AID 1347163). Also: potency is read from the fitted curve at half-maximal effect; nearly all actives have a fitted effect of over 50% in size. Particulars: Recombinant NS2B-NS3 protease, Ac-VKTGKR-AMC fluorescence. The procedure, abridged: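 Linked NS2B-NS3 protease (final 5 nM, 30 nM or 60 nM) was preincubated with compounds (final up to 1 mM) for ~15 minutes. Ac-VKTGKR-AMC substrate (final 30 microM) then reacted for 25 minutes at room temperature in the dark. Fluorescence (ex 355/em 460 nm) was normalized to no-enzyme and no-inhibitor controls.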

Assay [18] addresses Rap guanine nucleotide exchange factor 3 (Homo sapiens) (UniProt O95398). Nature of the assay: Confirmatory qHTS for antagonist of cAMP-regulated guanine nucleotide exchange factor 3 (EPAC1) (AID 1645880). Also: potency is read from the fitted curve at half-maximal effect; nearly all actives have a fitted effect of over 55% in size. The procedure, abridged: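 Nucleotide exchange uses 100 nM EPAC1, 250 nM RAP1B-BODIPY-GDP and 50 uM GDP, with compounds in a concentration-titration series. After 5 min at room temperature, fluorescence (480 nm ex/540 nm em) is read every 5 min for 30 min. Data are normalized to control ATA and DMSO.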

Assay [19] shares this target. Nature of the assay: Confirmatory qHTS for agonist of cAMP-regulated guanine nucleotide exchange factor 3 (EPAC1) (AID 1645881).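 Also: EPAC1 catalysed release of BODIPY-GDP from Rap1B seen as fluorescence loss; 100% = effect of cAMP agonist control; nearly all actives have a fitted effect of over 75% in size.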
In assay [20] the target is Rap guanine nucleotide exchange factor 4 (Homo sapiens) (UniProt Q8WZA2). Nature of the assay: Confirmatory qHTS for agonist of cAMP-regulated guanine nucleotide exchange factor 4 (EPAC2) (AID 1645884).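 Also: nucleotide exchange releases bodipy-GDP from Rap1 and this lowers its fluorescence; % is scaled to controls: 0 for no effect and ±100 for the full control effect; nearly all actives have a fitted effect of over 65% in size.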
Assay [21] has the same target. Put plainly: Confirmatory qHTS for antagonist of cAMP-regulated guanine nucleotide exchange factor 4 (EPAC2) (AID 1645885). Also: % is scaled to controls: 0 for no effect and ±100 for the full control effect; nearly all actives have a fitted effect of over 25% in size.
Assay [22] has as its target Nucleoprotein (Lymphocytic choriomeningitis virus (strain Armstrong)) (UniProt P09992). Nature of the assay: qHTS for Inhibitors of the Functional Ribonucleoprotein Complex (vRNP) of Lymphocytic Choriomeningitis Arenaviruses (LCMV): LCMV Primary Screen - GLuc reporter signal (AID 1347086; calls by dose curve; also: % is scaled to controls: 0 for no effect and ±100 for the full control effect; nearly all actives have a fitted effect of over 70% in size).
A short description of assay [23]: Cytotoxicity counterscreen for inhibitors of SARS-CoV-2 cell entry (AID 1645845; calls by dose curve; also: % is scaled to controls: 0 for no effect and ±100 for the full control effect; nearly all actives have a fitted effect of over 50% in size). The procedure, abridged: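 HEK293-ACE2 cells (Expi293F stably expressing human ACE2) seeded overnight, then compound for 1 h plus 48 h at 37C. Viability as ATP content by luminescence; normalized to wells with cells and media-only wells.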

Furin (Homo sapiens), sequence (P09958 whole entry, looked up): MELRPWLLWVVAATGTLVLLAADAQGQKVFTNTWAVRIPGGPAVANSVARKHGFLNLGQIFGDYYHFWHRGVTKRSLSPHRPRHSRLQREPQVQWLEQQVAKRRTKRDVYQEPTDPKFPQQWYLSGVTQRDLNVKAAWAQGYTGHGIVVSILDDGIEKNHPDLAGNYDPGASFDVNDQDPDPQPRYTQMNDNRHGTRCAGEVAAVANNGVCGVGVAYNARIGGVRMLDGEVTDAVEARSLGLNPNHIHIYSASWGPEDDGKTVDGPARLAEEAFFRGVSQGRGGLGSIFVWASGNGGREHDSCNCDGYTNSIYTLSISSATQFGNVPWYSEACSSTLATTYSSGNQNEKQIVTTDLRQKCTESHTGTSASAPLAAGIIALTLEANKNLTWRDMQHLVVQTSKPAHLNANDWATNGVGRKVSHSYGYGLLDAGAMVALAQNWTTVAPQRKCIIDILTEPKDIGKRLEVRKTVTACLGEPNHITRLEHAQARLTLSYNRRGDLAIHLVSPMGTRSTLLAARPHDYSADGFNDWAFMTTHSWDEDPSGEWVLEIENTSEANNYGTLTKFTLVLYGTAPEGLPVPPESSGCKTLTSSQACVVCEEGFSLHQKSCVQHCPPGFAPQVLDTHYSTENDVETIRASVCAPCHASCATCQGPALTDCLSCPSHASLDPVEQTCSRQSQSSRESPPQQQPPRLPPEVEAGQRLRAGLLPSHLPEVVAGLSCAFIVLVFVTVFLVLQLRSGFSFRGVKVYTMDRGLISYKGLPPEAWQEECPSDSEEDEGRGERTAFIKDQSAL
Rap guanine nucleotide exchange factor 4 (Homo sapiens), sequence (Q8WZA2 whole entry, looked up): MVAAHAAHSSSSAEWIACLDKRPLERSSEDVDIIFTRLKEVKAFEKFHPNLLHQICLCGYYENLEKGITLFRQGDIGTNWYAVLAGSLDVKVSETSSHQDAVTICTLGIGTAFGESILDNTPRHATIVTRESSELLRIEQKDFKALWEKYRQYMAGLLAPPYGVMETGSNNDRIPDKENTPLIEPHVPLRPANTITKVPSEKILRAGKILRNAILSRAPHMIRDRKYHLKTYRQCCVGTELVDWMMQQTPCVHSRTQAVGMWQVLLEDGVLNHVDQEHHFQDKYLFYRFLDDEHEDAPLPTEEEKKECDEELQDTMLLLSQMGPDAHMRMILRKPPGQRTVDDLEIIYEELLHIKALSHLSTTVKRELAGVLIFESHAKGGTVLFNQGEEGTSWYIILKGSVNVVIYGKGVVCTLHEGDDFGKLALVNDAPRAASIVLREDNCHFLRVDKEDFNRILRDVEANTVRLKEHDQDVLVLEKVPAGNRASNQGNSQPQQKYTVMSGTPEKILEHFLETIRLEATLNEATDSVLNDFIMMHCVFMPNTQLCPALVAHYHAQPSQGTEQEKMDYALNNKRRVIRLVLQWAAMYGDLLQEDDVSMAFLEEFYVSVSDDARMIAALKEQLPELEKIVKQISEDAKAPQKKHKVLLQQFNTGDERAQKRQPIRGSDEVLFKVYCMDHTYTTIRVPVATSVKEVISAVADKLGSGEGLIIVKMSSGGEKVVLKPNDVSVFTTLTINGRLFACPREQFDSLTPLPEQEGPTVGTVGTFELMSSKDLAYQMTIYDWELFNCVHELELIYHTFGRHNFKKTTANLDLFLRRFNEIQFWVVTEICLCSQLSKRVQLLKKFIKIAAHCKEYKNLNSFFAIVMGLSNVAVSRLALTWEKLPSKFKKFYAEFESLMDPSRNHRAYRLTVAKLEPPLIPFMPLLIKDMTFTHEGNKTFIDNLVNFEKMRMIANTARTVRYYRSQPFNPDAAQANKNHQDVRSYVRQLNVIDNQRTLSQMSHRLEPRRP
Cytochrome P450 3A4 (Homo sapiens), sequence (P08684 whole entry, looked up): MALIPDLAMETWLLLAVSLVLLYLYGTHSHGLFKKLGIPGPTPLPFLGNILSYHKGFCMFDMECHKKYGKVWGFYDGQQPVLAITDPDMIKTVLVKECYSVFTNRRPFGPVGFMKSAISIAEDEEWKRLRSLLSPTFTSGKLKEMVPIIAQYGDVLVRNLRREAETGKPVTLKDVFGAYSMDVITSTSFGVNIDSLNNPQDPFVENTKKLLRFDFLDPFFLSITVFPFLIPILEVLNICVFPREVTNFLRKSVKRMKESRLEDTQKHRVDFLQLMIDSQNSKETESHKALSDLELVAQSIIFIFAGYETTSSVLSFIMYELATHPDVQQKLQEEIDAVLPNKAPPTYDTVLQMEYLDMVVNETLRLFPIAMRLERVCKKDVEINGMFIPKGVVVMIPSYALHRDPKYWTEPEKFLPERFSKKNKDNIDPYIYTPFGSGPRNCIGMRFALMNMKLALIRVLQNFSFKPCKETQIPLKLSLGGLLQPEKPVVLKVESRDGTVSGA
Rap guanine nucleotide exchange factor 3 (Homo sapiens), sequence (O95398 whole entry, looked up): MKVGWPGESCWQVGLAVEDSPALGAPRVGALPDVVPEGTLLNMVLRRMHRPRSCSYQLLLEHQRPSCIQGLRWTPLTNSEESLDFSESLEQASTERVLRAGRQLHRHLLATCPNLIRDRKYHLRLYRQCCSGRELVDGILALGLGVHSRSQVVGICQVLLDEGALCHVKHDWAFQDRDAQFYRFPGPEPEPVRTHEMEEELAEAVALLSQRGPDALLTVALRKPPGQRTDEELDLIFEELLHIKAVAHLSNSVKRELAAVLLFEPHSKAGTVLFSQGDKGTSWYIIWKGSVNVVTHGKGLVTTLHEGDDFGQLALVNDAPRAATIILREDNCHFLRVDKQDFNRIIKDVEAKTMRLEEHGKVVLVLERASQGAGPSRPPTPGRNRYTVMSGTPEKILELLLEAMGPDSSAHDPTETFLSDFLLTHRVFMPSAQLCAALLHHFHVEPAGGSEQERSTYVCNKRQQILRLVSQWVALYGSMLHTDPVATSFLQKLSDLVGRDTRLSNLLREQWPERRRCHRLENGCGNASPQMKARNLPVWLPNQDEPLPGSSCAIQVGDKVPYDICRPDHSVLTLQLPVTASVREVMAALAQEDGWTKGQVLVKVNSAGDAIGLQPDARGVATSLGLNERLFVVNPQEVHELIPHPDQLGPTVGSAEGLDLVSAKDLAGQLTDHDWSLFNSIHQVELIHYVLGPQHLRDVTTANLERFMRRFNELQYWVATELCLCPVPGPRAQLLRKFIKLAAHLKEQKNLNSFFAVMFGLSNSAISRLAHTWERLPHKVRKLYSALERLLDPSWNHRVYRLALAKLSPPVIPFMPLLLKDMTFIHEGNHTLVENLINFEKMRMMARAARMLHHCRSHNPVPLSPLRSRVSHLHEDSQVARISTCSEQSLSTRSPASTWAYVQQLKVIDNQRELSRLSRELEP
Ubiquitin carboxyl-terminal hydrolase 1 (Homo sapiens), sequence (O94782 whole entry, looked up): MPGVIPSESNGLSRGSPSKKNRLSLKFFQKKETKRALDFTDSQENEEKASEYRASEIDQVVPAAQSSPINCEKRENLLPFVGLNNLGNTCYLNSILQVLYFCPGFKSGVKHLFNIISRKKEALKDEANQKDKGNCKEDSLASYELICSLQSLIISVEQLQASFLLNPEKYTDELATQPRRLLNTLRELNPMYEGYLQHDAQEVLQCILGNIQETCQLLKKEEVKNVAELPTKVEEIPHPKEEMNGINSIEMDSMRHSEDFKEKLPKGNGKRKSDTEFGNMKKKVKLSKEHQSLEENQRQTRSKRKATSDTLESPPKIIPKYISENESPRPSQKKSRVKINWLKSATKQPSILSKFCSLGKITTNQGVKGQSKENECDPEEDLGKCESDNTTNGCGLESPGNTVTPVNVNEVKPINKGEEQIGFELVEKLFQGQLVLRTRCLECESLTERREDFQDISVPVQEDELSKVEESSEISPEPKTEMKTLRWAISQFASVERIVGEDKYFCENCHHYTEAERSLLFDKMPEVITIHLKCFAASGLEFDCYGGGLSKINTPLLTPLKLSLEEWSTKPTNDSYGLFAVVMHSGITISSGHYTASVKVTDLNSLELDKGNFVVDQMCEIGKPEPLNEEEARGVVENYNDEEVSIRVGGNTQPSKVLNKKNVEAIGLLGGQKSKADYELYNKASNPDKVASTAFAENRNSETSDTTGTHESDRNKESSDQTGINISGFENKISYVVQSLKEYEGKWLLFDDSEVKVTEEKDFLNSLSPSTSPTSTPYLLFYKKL
Nucleoprotein (Lymphocytic choriomeningitis virus (strain Armstrong)), sequence (P09992 whole entry, looked up): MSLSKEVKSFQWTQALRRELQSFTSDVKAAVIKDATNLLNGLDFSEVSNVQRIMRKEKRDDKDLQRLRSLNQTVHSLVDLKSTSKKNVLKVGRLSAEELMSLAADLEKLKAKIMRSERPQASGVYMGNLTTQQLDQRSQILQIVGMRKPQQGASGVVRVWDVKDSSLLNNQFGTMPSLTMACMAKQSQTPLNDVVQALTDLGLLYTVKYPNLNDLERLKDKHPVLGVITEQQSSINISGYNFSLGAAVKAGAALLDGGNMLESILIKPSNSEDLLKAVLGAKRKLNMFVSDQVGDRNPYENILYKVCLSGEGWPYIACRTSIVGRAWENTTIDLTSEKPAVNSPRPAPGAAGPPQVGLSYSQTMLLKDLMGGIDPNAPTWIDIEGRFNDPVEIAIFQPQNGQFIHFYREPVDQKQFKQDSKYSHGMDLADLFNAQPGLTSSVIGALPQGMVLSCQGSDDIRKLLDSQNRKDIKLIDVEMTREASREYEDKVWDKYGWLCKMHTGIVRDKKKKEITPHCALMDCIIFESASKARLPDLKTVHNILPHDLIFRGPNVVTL

Regarding `C[C@@H]1O[C@@H](O[C@H]2C[C@@H](O)[C@]3(CO)C4C(CC[C@]3(O)C2)[C@@]2(O)CC[C@H](C3=CC(=O)OC3)[C@@]2(C)C[C@H]4O)[C@H](O)[C@H](O)[C@H]1O` (stereo partly drawn), the Potency entry (with Furin (Homo sapiens); in assay [2]; in assay [4]) was “inactive” in each case. Besides, the call in assay [1] was inactive. Further, the Potency in [3] is 0.234 µM (active).

As to `CC1O[C@@H](O[C@@H]2C(O)C[C@H](O[C@@H]3C(O)C[C@@H](OC4CC[C@@]5(C)C6CC[C@]7(C)C(C8=CC(=O)OC8)CC[C@@]7(O)C6CC[C@@H]5C4)OC3C)OC2C)CC(O)[C@H]1O` (stereo partly drawn), the activity change, negative = inhibition in assay [5] (at 57.5 µM (top of the series)) is 3.23% (inactive). In addition, the max response in assay [5] (measured here: cell count channel max response) amounted to 20.2%; in [5] (measured here: lipid channel max response), 25.7%. Moreover, the Potency result (with Furin (Homo sapiens); in assay [2]) was “inactive” each time. Also, in assay [1], the outcome was inactive. In addition, the Potency in assay [3] was 0.208 µM (active).

As for `O[C@@H]1CCCC[C@@H]1N1CCC(c2ccccc2)CC1`, in [6], the Potency entry is “inactive”.

Consider `CN1CC[C@@]23CCCCC2C1Cc1ccc(O)cc13` (stereo partly drawn), for which the Potency entry (with Furin (Homo sapiens); in assay [2]; in assay [7]; in assay [3]; in assay [8]) was “inactive” in each case. In assay [1], the compound was called inactive. For the same compound, the Potency in assay [9] is 3.98 µM (active); in assay [4] it was 35.5 µM (active). In addition, in assay [10], the max response is 30% (inactive).

On to `CC(C)=CCCC1(C)C=Cc2c(O)c3c(c(CC=C(C)C)c2O1)OC12C(=CC4CC1C(C)(C)OC2(C/C=C(/C)C(=O)O)C4O)C3=O` (stereo not drawn), for which the Potency in assay [11] was 20 µM (active); in assay [14], 35.5 µM (active); in assay [15], 17.1 µM (active); in assay [16] it was 2.78 µM (active); in [17], 126 µM (active); in assay [7] it was 18.6 µM (active). Besides, the Potency in [3] was 5.87 µM (active); in assay [18], 28 µM (active). Moreover, the Potency entry (in [12]; with Furin (Homo sapiens); in assay [2]; in assay [4]; in [21]) was “inactive” in each case. For the same compound, the result in assay [13], in [19] and in [20] was inactive.

Take `CCCCCCCCCCCCCCCCOC[C@H](COP(=O)([O-])OCC[N+](C)(C)C)OC(C)=O`: the activity change, negative = inhibition in assay [6] was -0.0514% [at 6.83 µM] (inactive).

`C=C(C)C1CCC(C)=CC1c1c(OC)cc(C)cc1OC` (stereo not drawn): in assay [6], the Potency result was “inactive”.

As to `COC(C/C=C/C=C/CC/C=C\CC(C)/C=C\C(=C/C(=O)O)CC(=O)O)/C(C)=C\C=C(/C)C(=O)O` (stereo not drawn), in assay [6], the activity change, negative = inhibition is 8.89% [at 6.83 µM] (inactive).

As to `COc1ccc(-c2coc3cc(O)cc(O)c3c2=O)cc1`, the Potency entry in assay [22] and in assay [23] was “inactive” each time.
